{
  "source": "PubChem BioAssay (NCI)",
  "note": "This is part of a sample that, as a whole, favours compounds with a hit. Of some 83,000 tested, about 20% had one in any assay.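 How to read the values: 0–100, growth inhibition (40 = 60% inhibited); 0, no net growth; -100 to 0, cell death (-40 = 40% of starting cells died; -100 = all dead).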 Activity calls are given as the source filed them. The calls were made as follows: active = growth percent below 10; inactive = the rest.",
  "data": [
    {"system": "HL-60(TB) leukemia", "assay": "NCI-60 one-dose screen, 48 h (100 = growth as untreated, 0 = no growth, -100 = all killed)", "conditions": "10 µM unless noted", "values": [
      {"smiles": "C=C(C=O)[C@@H]1CC[C@]2(C)[C@H](CC=C3[C@H]4[C@@H](C)[C@H](C)CC[C@]4(C(=O)OC)CC[C@]32C)[C@@]1(C)CCC#N", "growth": "-25.2% (active)"},
      {"smiles": "CN(C)CCN(C)c1ccc2ncc(C#Cc3cncc(C(=O)Nc4ccc(CN5CCN(C)CC5)c(C(F)(F)F)c4)c3)n2n1", "growth": "36.5% (inactive)"},
      {"smiles": "C#Cc1cc(OC)c(C(=O)Nc2ccc(F)cc2C(=O)Nc2cccc(S(=O)(=O)C(F)(F)F)c2)cn1", "growth": "-51.6% (active)"},
      {"smiles": "Cc1ccc(NC(=O)c2cc(/C=C/C(=O)NO)cc(C(F)(F)F)c2)cc1Nc1nccc(-c2cccnc2)n1", "growth": "0.414% (active)"},
      {"smiles": "O=C(CCN1C(=O)/C(=C/c2ccccc2)SC1=S)N1CCOCC1", "growth": "89.3% (inactive)"},
      {"smiles": "COc1ccc(C2c3[nH]c4ccc(Cl)cc4c3CCN2c2oc(CO)nc2C#N)cc1", "note": "(stereo unspecified)", "growth": "29.4% (inactive)"},
      {"smiles": "Cc1cc(C(=O)Nc2sc3c(c2C(N)=O)CCC(=O)C3)ccc1OCCN1CCCCC1", "growth": "63.3% (inactive)"},
      {"smiles": "Clc1ccc2c(NCCCN3CCOCC3)c3oc4ccc(Cl)cc4c3nc2c1", "growth": "67.7% (inactive)"},
      {"smiles": "O=C(CSc1nc2ccccc2c(=O)n1-c1ccc(Cl)cc1)N/N=C/c1ccc(N2CCCCC2)cc1", "growth": "108% (inactive)"},
      {"smiles": "CCOC(=O)c1c(NC(=O)c2cccc(C(F)(F)F)c2)sc2cc(O)ccc12", "growth": "46.9% (inactive)"},
      {"smiles": "CCCCCCCCNC(=O)c1ccc(Cn2c(CCCC)nc3c(N)nc4ccccc4c32)cc1", "growth": "-57.6% (active)"},
      {"smiles": "Clc1ccc2oc3c(NCCCN4CCOCC4)c4ccccc4nc3c2c1", "growth": "20.8% (inactive)"},
      {"smiles": "O=C(/C=C/c1ccccc1)c1cccc(O)c1", "growth": "87.5% (inactive)"},
      {"smiles": "COc1ccc(/C=N/NC(=O)CSc2nc(-c3cnccn3)cc(-c3cccs3)c2C#N)cc1OC", "growth": "101% (inactive)"},
      {"smiles": "O=c1c2ccccc2cc2n1CCN=C2c1ccccc1", "growth": "97.8% (inactive)"},
      {"smiles": "Cn1cc(-c2cc(N)n3nc(-c4cn(C)c5ccccc45)cc3n2)c2ccccc21", "growth": "11.6% (inactive)"},
      {"smiles": "COc1cc(-c2nn(C(C)(C)C)cc2-c2ccnc(NCCCNS(=O)(=O)c3ccccc3)n2)ccc1Cl", "growth": "103% (inactive)"},
      {"smiles": "C=CCn1c(SCC(=O)Nc2cccc(C(=O)/C=C/c3ccc(Cl)cc3)c2)nc2ccccc2c1=O", "growth": "103% (inactive)"},
      {"smiles": "O=C(/C=C/c1cccc(F)c1)c1cccc(OCCCOc2cccc(C(=O)/C=C/c3cccc(F)c3)c2)c1", "growth": "68.3% (inactive)"},
      {"smiles": "FC(F)(F)c1cc(Nc2cccc(Oc3ccc(NC4=NCCN4)nc3)c2)ccc1Cl", "growth": "-52.5% (active)"},
      {"smiles": "Cn1cc(-c2nn3cc(-c4ccncc4)nc3s2)c2cc(F)ccc21", "growth": "-1.16% (active)"},
      {"smiles": "c1ccc(-c2cn3c(-c4c[nH]c5ccccc45)csc3n2)cc1", "growth": "56% (inactive)"},
      {"smiles": "COc1ccc(N2CCN(C(=O)CSc3ccc(-c4nc5cc(C)c(C)cc5[nH]4)cn3)CC2)cc1", "growth": "29.4% (inactive)"},
      {"smiles": "CN1CCN(c2ccc3c(c2)nc(NNC(=O)c2ccncn2)c2cccn23)CC1", "growth": "10.4% (inactive)"},
      {"smiles": "CCN1C(=O)N(CC)C2SC(N/N=C/c3ccc(F)cc3)=NC21", "note": "(stereo unspecified)", "growth": "2.85% (active)"},
      {"smiles": "Cc1ccc(/C=C/CC(=O)Nc2ccc(C(=O)Nc3ccc(F)cc3N)nc2)cn1", "growth": "-19.6% (active)"},
      {"smiles": "COc1cccc(/C=C/C(=O)c2ccc(NC(=O)COc3cccc4cccnc34)cc2)c1", "growth": "80.5% (inactive)"},
      {"smiles": "Cc1cccc2c3c(sc12)C(c1ccc(Cl)cc1)c1c(nc(CC(=O)Nc2ccccc2)[nH]c1=O)O3", "note": "(stereo unspecified)", "growth": "71.3% (inactive)"},
      {"smiles": "CCc1cccc2c3c(sc12)C(c1ccc(F)cc1)C(C#N)=C(/N=C/c1ccc(Cl)cc1)O3", "note": "(stereo unspecified)", "growth": "7.08% (active)"},
      {"smiles": "Cc1cc(Br)ccc1-n1cc(C#N)c(N)c1C(=O)c1ccc(Br)cc1", "growth": "110% (inactive)"},
      {"smiles": "NS(=O)(=O)c1ccc(Nc2nc(Nc3ccccc3)nc(-n3nc(-c4ccccc4)cc3-c3ccccc3)n2)cc1", "growth": "4.82% (active)"},
      {"smiles": "NCCNC(=O)c1cccc(COc2ccccc2NC(=O)c2cc(Br)c(Br)[nH]2)c1", "growth": "69.5% (inactive)"},
      {"smiles": "O=C(CSc1nc2ccccc2c(=O)n1-c1ccccc1)N/N=C/c1ccc(Oc2ccc(Br)cc2)cc1", "growth": "105% (inactive)"},
      {"smiles": "CN(c1ccc(Cl)cc1)S(=O)(=O)c1ccc(-c2cnc(C3CC3)o2)cc1", "growth": "-15.9% (active)"},
      {"smiles": "CN1CCN(c2nc(-c3csc(-c4ccccc4)n3)cc3ccccc23)CC1", "growth": "6.57% (active)"},
      {"smiles": "C=C1CC[C@@H]2[C@]3(C)COC(c4ccccc4)O[C@@H]3CC[C@@]2(C)[C@@H]1C/C=C1/C(=O)OC[C@H]1O", "note": "(stereo partly specified)", "growth": "48.9% (inactive)"}
    ]}
  ]
}
